# Data taken from PubChem BioAssay (NCATS).
# Where “and” joins values, the source holds several entries; their conditions need not be identical. Identical values can stand only once. Unmarked numbers belong to inactive results. Inconclusive results are not listed. A call without a number means that no potency is given here. Calls of active or inactive are those of the source. Unless noted, calls come from the whole dose curve; as a rule, active = well fitted curve in the direction sought with a large enough effect; inconclusive = small, poorly fitted or top-dose-only effect, or another doubt; inactive = no such curve, though single readings can be large; an effect the other way counts as inactive or inconclusive.
# How the values were obtained:
# [1] = test system: CAOV3; assay: Primary qHTS to identify gynecologic anti-cancer compounds using libraries of approved drugs and bioactive compounds (AID 1345084); conditions: Gynecologic cancer cell panel viability, ATPlite luminescence, 48 h; series mostly up to 57.5 µM; note: nearly all actives have a fitted effect of over 55% in size; note: potency is the fitted concentration of half-maximal effect
# In short: (§1)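 In this quantitative HTS, cell killing is estimated from loss of ATP-dependent luciferase light. Cells see five compound concentrations over a 48 h exposure.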
# [2] = test system: CASKI; assay: as above; conditions: Gynecologic cancer cell panel viability, ATPlite luminescence, 48 h; series mostly up to 57.5 µM
# In short: as §1
# [3] = test system: Es-2; assay: as above; conditions: Gynecologic cancer cell panel viability, ATPlite luminescence, 48 h; series mostly up to 57.5 µM
# In short: as §1
# [4] = test system: HeLa; assay: as above; conditions: Gynecologic cancer cell panel viability, ATPlite luminescence, 48 h; series mostly up to 57.5 µM
# In short: as §1
# [5] = test system: Hek293T; assay: as above; conditions: Gynecologic cancer cell panel viability, ATPlite luminescence, 48 h, control line for the selectivity index; series mostly up to 57.5 µM
# In short: as §1
# [6] = test system: JEG-3; assay: as above; conditions: Gynecologic cancer cell panel viability, ATPlite luminescence, 48 h; series mostly up to 57.5 µM
# In short: as §1
# [7] = test system: OV90; assay: as above; conditions: Gynecologic cancer cell panel viability, ATPlite luminescence, 48 h; series mostly up to 57.5 µM
# In short: as §1
# [8] = test system: PA-1; assay: as above; conditions: Gynecologic cancer cell panel viability, ATPlite luminescence, 48 h; series mostly up to 57.5 µM
# In short: as §1
# [9] = test system: SKOV3; assay: as above; conditions: Gynecologic cancer cell panel viability, ATPlite luminescence, 48 h; series mostly up to 57.5 µM
# In short: as §1
# [10] = test system: Tov-21-G; assay: as above; conditions: Gynecologic cancer cell panel viability, ATPlite luminescence, 48 h; series mostly up to 57.5 µM
# In short: as §1
# [11] = test system: Tov112D; assay: as above; conditions: Gynecologic cancer cell panel viability, ATPlite luminescence, 48 h; series mostly up to 57.5 µM
# In short: as §1
# [12] = Drug repurposing screens with cells derived from glioblastoma tumor samples (AID 1345199); conditions: GBM patient neurospheres viability, ATP luminescence, 48 h; note: nearly all actives have a fitted effect of over 40% in size; note: potency is the fitted concentration of half-maximal effect
# In short: (§2)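 Primary testing used CD133+ neurospheres from four GBM patients, seven concentrations, 48 h exposure and ATP-based viability; confirmation added three slower-growing patient lines.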
# [13] = test system: astro; assay: as above; conditions: viability, ATP luminescence, 48 h; series mostly up to 45.9 µM
# In short: as §2
# [14] = target: Nuclear receptor subfamily 1 group I member 2 (Rattus norvegicus) (UniProt Q9R1A7); assay: qHTS assay for small molecule activators of the rat pregnane X receptor (rPXR) signaling pathway (AID 651751; call rule not given here); conditions: rPXR reporter cells, luciferase (One-Glo), 24 h
# Nuclear receptor subfamily 1 group I member 2 (Rattus norvegicus), sequence (Q9R1A7 whole entry, looked up): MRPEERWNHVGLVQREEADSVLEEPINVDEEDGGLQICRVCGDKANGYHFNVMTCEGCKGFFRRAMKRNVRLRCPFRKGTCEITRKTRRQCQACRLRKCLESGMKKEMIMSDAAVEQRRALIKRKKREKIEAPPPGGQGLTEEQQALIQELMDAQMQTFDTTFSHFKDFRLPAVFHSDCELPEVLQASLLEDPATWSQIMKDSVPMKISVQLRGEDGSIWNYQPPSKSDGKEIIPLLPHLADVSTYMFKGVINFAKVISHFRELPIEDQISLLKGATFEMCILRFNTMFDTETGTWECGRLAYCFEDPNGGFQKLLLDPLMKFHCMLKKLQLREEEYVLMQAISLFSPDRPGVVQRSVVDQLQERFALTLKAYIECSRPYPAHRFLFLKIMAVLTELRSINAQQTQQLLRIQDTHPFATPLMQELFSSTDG
# [15] = qHTS assay for small molecule activators of the human pregnane X receptor (PXR) signaling pathway (AID 720659; call rule not given here)
# [16] = at 45.9 µM (top of the series), tumour line B
# [17] = at 45.9 µM (top of the series), tumour line D
# [18] = at 46.1 µM (top of the series), tumour line C
# [19] = at 46 µM (top of the series), tumour line A
SMILES,Potency [1],Potency [2],Potency [3],Potency [4],Potency [5],Potency [6],Potency [7],Potency [8],Potency [9],Potency [10],Potency [11],"activity, negative = cell killing [12, 16] [%]","activity, negative = cell killing [12, 17] [%]","activity, negative = cell killing [12, 18] [%]",Potency [13],max response [14],outcome [15],Potency ([12]; tumour line A),"activity, negative = cell killing [12, 19] [%]","activity, negative = cell killing ([12]; at 20 µM (top of the series), tumour line C) [%]"
Nc1ccc(O)c(C(=O)O)c1,inactive,inactive,inactive,inactive,inactive,inactive,inactive,inactive,inactive,inactive,inactive,-12.4,5.07,2.81,inactive,-0.0122% and -1.86%,inactive,–,–,–
O=C(Nc1ccc(C(=O)O)c(O)c1)c1ccccc1,inactive,inactive,inactive,inactive,inactive,inactive,inactive,inactive,inactive,inactive,inactive,-14.9,-3.46,-18.9,inactive,–,–,–,–,–
O=C(O)/C=C\C(=O)O,inactive,inactive,inactive,inactive,inactive,inactive,inactive,inactive,inactive,inactive,inactive,–,–,–,–,4.35%,inactive,–,–,–
COc1cc(CNC(=O)CCCC/C=C/C(C)C)ccc1O,inactive,inactive,inactive,inactive,inactive,inactive,inactive,inactive,inactive,inactive,inactive,-4.61,-7.09,17.4,inactive,0.324% and -3.76%,–,11.2 µM (active),–,–
C=CCCCCCCCCC(=O)O,inactive,inactive,inactive,inactive,inactive,inactive,inactive,inactive,inactive,inactive,inactive,-14.2,-8.73,6.77,–,0.475%,inactive,–,-10.4,–
CCCCCCCCCCCCCCCCCC(=O)O,inactive,inactive,inactive,inactive,inactive,inactive,inactive,inactive,inactive,inactive,inactive,-6.65,-11.1,-22.7,inactive,1.24% and 3.12% and 0.368%,inactive,–,-19.5,–
CCOc1ccc2nc(S(N)(=O)=O)sc2c1,inactive,inactive,inactive,inactive,inactive,inactive,inactive,inactive,–,inactive,inactive,-0.995,-17.7,1.48,–,–,–,–,–,–
CC1(C)S[C@@H]2[C@H](NC(=O)[C@H](NC(=O)N3CCN(S(C)(=O)=O)C3=O)c3ccccc3)C(=O)N2[C@H]1C(=O)O,inactive,inactive,inactive,inactive,inactive,inactive,inactive,inactive,–,inactive,inactive,-6.53,-7.16,-22.9,inactive,–,–,–,-8.92,–
O=C(CCN1CCN(CCO)CC1)N1c2ccccc2Sc2ccc(C(F)(F)F)cc21,–,inactive,inactive,inactive,inactive,inactive,inactive,inactive,inactive,inactive,inactive,-17.6,–,–,–,–,–,11.2 µM (active),–,–
Nc1ccc(O)c([N+](=O)[O-])c1,inactive,inactive,inactive,inactive,inactive,inactive,–,inactive,inactive,inactive,inactive,–,–,–,–,-2.38% and -0.765%,inactive,–,–,–
Cc1ccc(O)c(-n2nc3ccccc3n2)c1,–,–,inactive,inactive,inactive,inactive,3.55 µM (active),inactive,inactive,inactive,inactive,-17.2,-17.5,-2.87,inactive,–,–,–,–,–
CCCCC1C(=O)N(c2ccccc2)N(c2ccc(O)cc2)C1=O (stereo not given),–,inactive,–,inactive,–,inactive,–,–,–,–,22.4 µM (active),–,–,–,–,–,–,7.94 µM (active),–,-14.9
O=c1cc(-c2ccccc2)oc2ccccc12,–,–,–,15.8 µM (active),–,–,–,–,31.6 µM (active),–,–,–,–,–,–,–,–,–,–,–
